Sm TGR inh – S. mansoni TGR enzyme inhibition. Potency, µM (doses to about 114 µM), inactives show top-dose activity change, negative = inhibition, usual class: inhibitors. purified TGR, DTNB reduction, TNB absorbance 405 nm. AID 485364. hit rate 3% among 360,000. Q962Y6; also: potency is read from the fitted curve at half-maximal effect; % is scaled to controls: 0 for no effect and ±100 for the full control effect; nearly all actives have a fitted effect of over 60% in size
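First, TGR (20 nM dispensed) and NADPH were mixed with compound. Second, a 15 min room-temperature incubation followed. Third, further NADPH and then DTNB were added to start the reaction. Finally, TNB absorbance was monitored kinetically.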
CHX counter – counter-screen for Shiga toxin inhibitors: cycloheximide protein synthesis inhibition; max response, %; AID 2314; cell reporter, cycloheximide protein synthesis inhibition counterscreen; hit rate 12% among 300,000; in the data active = max response mostly above about 13%, no sharp cut-off; inactive = mostly below about 14%; also: read at 38.3 µM for the half of the compounds with a filed dose; 0% is about no effect
Pf growth 48h – inhibits P. falciparum growth in the first generation, 48 h | hit rate 5.9% among 310,000 | Potency, µM (doses to about 28.7 µM), for inactives: at the top dose activity change, negative = inhibition, usual class: inhibitors | P. falciparum luciferase growth in erythrocytes, 48 h | AID 504832; also: potency is read from the fitted curve at half-maximal effect; % is scaled to controls: 0 for no effect and ±100 for the full control effect
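Read-out is firefly luciferase luminescence from an integrated reporter in P. falciparum, so falling signal marks reduced parasite growth. Infected erythrocytes were at 2% hematocrit and 0.1% parasitemia (final) in Albumax-supplemented RPMI 1640.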
Shiga toxin inh – Shiga toxin inhibition | Vero cells, Shiga toxin protein synthesis inhibition reporter | inhibition, % at 38.7 µM | hit rate 9.2% among 290,000 | AID 2315; in the data active = inhibition mostly above about 28%, no sharp cut-off; inactive = mostly below about 43%; also: 0% is about no effect
NS1 function inh – inhibitors of influenza NS1 protein function; hit rate 0.4% among 270,000; Potency, µM (doses to about 46.1 µM), without a hit: at the top dose activity, positive = more growth; calls by dose curve; also: potency is read from the fitted curve at half-maximal effect; actives are rising curves; nearly all actives have a fitted effect of over 50% in size
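Compounds were scored for reversing the slow growth caused by influenza A NS1 in S. cerevisiae, measured by optical density at 600 nm. Assay medium contained 2% galactose at pH 6.0; NS1-free yeast of the same strain were the positive control.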
Pf growth 96h – P. falciparum growth inhibition at 96 hour, primary screen for plastid delayed-death inhibitors; P. falciparum luciferase reporter growth, 96 h; Potency, µM (highest dose often 28.7 µM), for the others: at the top dose activity change, negative = inhibition, usual class: inhibitors; hit rate 6.9% among 320,000; AID 504834; also: potency is read from the fitted curve at half-maximal effect; % is scaled to controls: 0 for no effect and ±100 for the full control effect
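Delayed-death screen, second-generation endpoint: infected erythrocytes, 2% hematocrit, 0.05% parasitemia final; 96 hours at 37 C, 5% CO2; luciferase detection reagent; luminescence decrease equals reduced growth.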
Active calls of the source: *; ? = inconclusive; / = not tested or not shown; [ ] = remark or other dose. This is a sample that favours compounds with a hit; in the whole collection about 21% have one here. Unless noted, calls follow the shape of the dose curve; as a rule, active = well fitted curve in the direction sought with a large enough effect; inconclusive = small, poorly fitted or top-dose-only effect, or another doubt; inactive = no such curve, though single readings can be large; an effect the other way counts as inactive or inconclusive.

SMILES | Sm TGR inh | CHX counter | Pf growth 48h | Shiga toxin inh | NS1 function inh | Pf growth 96h
Cc1cc(NC(=O)Nc2cc(Cl)ccc2C)no1 | 12% | 12* | 45% | 9 | -2% | 81%
COc1cc(NC(=S)NCc2ccco2)cc(OC)c1OC | -35% | 3 | -1% | -5 | -9% | 5.2µM*
O=C(NC1CCCC1)c1ccc(COc2ccccc2Br)o1 | -29% | 16 | 0% | 11 | -92% | ?
CC(C)C[C@@H]1NC(=O)[C@H](CO)NC(=O)c2cc([N+](=O)[O-])cc(I)c2OCC[C@@H](C(N)=O)NC1=O | -13% | -5 | 6% | -19 | 12% | -5%
CCOC(=O)c1c(C)n(C)c2ccc(O)c(S(=O)(=O)c3ccccc3)c12 | -27% | -4 | 18% | -3 | -4% | /
C=C(CO)CC1CC(O)[C@]2(C)OC3CC4OC5C[C@]6(C)O[C@]7(C)CCC8OC9C[C@]%10(C)OC%11C(C)=CC(=O)OC%11CC%10OC9C[C@@H](C)C8OC7CC6O[C@]5(C)C/C=C\C4OC3CC2O1 (some centres not stated) | 4% | 10 | / | -7 | 4% | /
Cc1cccc(NC(=O)C[n+]2ccccc2)c1 | 9% | -2 | 52% | / | -4% | ?
COC(=O)c1c(N)n(-c2ccc(OC)c(OC)c2)c2nc3ccccc3nc12 | 3% | / | / | / | / | /
O=C(NCc1ccccc1Cl)c1cc(=O)[nH]c2ccccc12 | 50µM* | -1 | 2% | 3 | 2% | 8%
Cc1ccccc1CNC(=O)C(=O)NCCC1CCCCN1S(=O)(=O)c1cccs1 (configuration not stated) | -2% | / | ? | / | / | 12µM*
COc1ccccc1N1C(=O)c2ccc(C(=O)Nc3ccc(C(=O)O)cc3)cc2C1=O | 89µM* | 1 | 29% | 15 | 4% | -29%
COCCN(CC(=O)Nc1cccc(C)c1C)C(=O)Cc1sc(C)nc1-c1ccc(F)cc1 | -4% | / | ? | / | / | ?
CCOc1ccc(NC(=O)C2CCCN2S(=O)(=O)c2ccc3c(c2)C(C)(C)C(=O)N3C)cc1 (configuration not stated) | 6% | -4 | -18% | 16 | -17% | ?
CC(=O)c1c(C)[nH]c(C(=O)Nc2cccc(C)c2C)c1C | 2% | -1 | 5% | 17 | -15% | 17%
C[C@@]12C(=O)N(CCc3c[nH]c4ccccc34)CC(=O)N1[C@H]1c3ccccc3OC[C@@H]1[C@@H]2c1ccccc1 | -1% | / | 12µM* | / | / | 6.6µM*
CCOc1ccc(CCNC(=O)c2ccc(=O)[nH]c2)cc1OCC | 3% | -2 | -3% | -2 | 7% | 3%
C[C@]12CC[C@H]3c4ccc(O)cc4CC[C@@H]3[C@H]1CC[C@@H]2OC(=O)CCC1CCCC1 | / | / | 17µM* | / | -14% | 13µM*
CCn1ncc([N+](=O)[O-])c1C(=O)n1nc(C)cc1C | -6% | 45* | 35% | 112* | 1% | 35%
Cc1cccc(-n2c(/C=C\c3cccc(Br)c3)nc3ccccc3c2=O)c1 | -6% | / | / | / | / | /
O=C(C1CC1)N1CCc2cc(Br)cc(S(=O)(=O)NC3CCCCC3)c21 | -1% | -2 | 4.7µM* | -11 | -37% | ?
Cc1ccccc1N(CC(=O)NCCSc1ccccn1)S(=O)(=O)c1ccccc1 | 11% | -2 | ? | -13 | -5% | 10µM*
COCCN(C(=O)COC(=O)CCc1ccccc1)c1c(N)n(Cc2ccccc2)c(=O)[nH]c1=O | -2% | / | -5% | / | / | -3%
COc1cccc(CC(=O)Nc2ccc(-c3nc4ccccc4s3)cc2)c1 | 1% | / | / | / | / | /
COc1cc(NC(=O)c2cc(C(C)C)on2)c(OC)cc1Cl | 8% | 13* | 13µM* | 32 | -9% | -11%
COc1ccccc1NS(=O)(=O)c1ccc2oc(SCc3ccc(C#N)cc3)nc2c1 | 9% | 1 | -24% | -9 | 5% | 9.3µM*
SMILES | Sm TGR inh | CHX counter | Pf growth 48h | Shiga toxin inh | NS1 function inh | Pf growth 96h
Cc1ccc(NC(=S)c2ccccc2)cc1 | 5% | 35* | 113% | 14* | -2% | 0%
CCc1ccccc1NC(=O)C(CC)Oc1ccccc1-c1nnc(-c2ccccc2)o1 (configuration not stated) | 36% | / | / | / | / | /
O=C(NC1CCCN(CCc2ccccc2)C1)c1c(F)cccc1F (configuration not stated) | 3% | 1 | -2% | 2 | 4% | -29%
C[C@@]12C(=O)OC(=O)[C@]1(C)[C@H]1CC[C@@H]2O1 | / | / | 2µM* | / | / | 1µM*
COc1cccc2sc(NNC(=O)C3=COCCO3)nc12 | 2% | 40* | 160% | 87* | / | 94%
CCCC(=O)Nc1nc(CC(=O)OCC)cs1 | 9% | 21 | 40% | -1 | / | 26%
CCOC(=O)c1c(-c2ccc(OC)cc2)csc1NC(=O)CCN1CCOCC1 | -3% | 1 | 12µM* | -10 | -39% | 5.9µM*
Cc1ccc(-n2c(Cc3cccn3C)nnc2SCC(=O)Nc2ccc3c(c2)OCO3)cc1 | -20% | -4 | 15µM* | -10 | 14% | ?
COCCCn1c(=O)/c(=C\c2ccccc2OC(C)C)s/c1=C(/C#N)C(=O)Nc1ccc(C(=O)O)cc1 | 22% | 7 | 1.9µM* | 14 | 3% | 1.5µM*
CCN(CC)c1ccc(/C=N/N=C(c2ccccc2)c2ccccc2)c(O)c1 | -10% | -2 | ? | 18 | 9% | ?
O=c1c2ccccc2nc(SCc2cn3ccsc3n2)n1-c1ccccc1F | 6% | 30* | ? | 41* | 16% | /
COc1ccc(CNc2ccccc2)cc1Br | 0% | 11 | 11% | 15 | -3% | ?
Cc1noc(C)c1CSCC(=O)Nc1ccc(OC(F)F)c(Cl)c1 | -3% | / | -7% | / | / | 57%
CN(C)S(=O)(=O)c1ccc(N2CCCC2)c(C(=O)Nc2ccccc2Br)c1 | -11% | / | 13µM* | / | / | 15µM*
CN1CCN(c2sc(S(C)(=O)=O)nc2S(=O)(=O)c2ccc(Cl)cc2)CC1 | -2% | 0 | ? | 21 | 4% | 12µM*
Cc1ccc(OCC(=O)Nc2ccc(S(=O)(=O)N3CCOCC3)cc2)c(C)c1 | 4% | -3 | ? | 15 | 10% | 20%
COc1cc2c3cc1Oc1c(OC)c(OC)cc4c1[C@@H](Cc1ccc(O)c(c1)Oc1ccc(cc1)C[C@@H]3N(C)CC2)CN(C)C4 | / | / | / | / | 10% | /
CCC(=O)c1ccc(OCCSc2ncccn2)cc1 | 0% | 53* | 156% | 88* | -7% | ?
CN(C)CCNC(=O)c1ccc2nc(CCc3ccccc3)oc2c1 | -2% | / | / | / | / | /
O=C(NC1=NCCS1)c1cc(Cl)ccc1Cl | 4% | 4 | 5% | -3 | -8% | 3%
C=CCN(CC=C)C(=S)Nc1ccc2nsnc2c1 | ? | 26* | 8.3µM* | 60* | / | ?
O=C(Nc1ccc2ccccc2n1)c1ccccc1Cl | 0% | 39* | 194% | 56* | -3% | 392%
O=C(Cc1ccc(S(=O)(=O)N2CCOCC2)s1)N1CCN(S(=O)(=O)c2cccc(Cl)c2)CC1 | -17% | / | 12µM* | / | / | ?
COCCCNC(=O)c1cc(S(=O)(=O)N2CCOCC2)ccc1SCc1cccc(OC)c1OC | 2% | 4 | -22% | -6 | / | ?
CCOC(=O)N1CCC(NS(=O)(=O)c2cc(Br)cc3c2N(C(=O)CC)CC3)CC1 | 0% | 6 | 8.3µM* | -10 | -11% | -2%
CCN(CC)CCN(C(=O)/C=C/c1cccs1)c1nc2ccc(C)cc2s1 | -12% | -8 | ? | 10 | -14% | ?

Screening results (PubChem)
